# Measured values as given in PubChem BioAssay (Tox21).
# Results filed as inconclusive are left out. A number with no mark means an inactive call. Calls of active or inactive are those of the source. Calls follow the shape of the dose curve; as a rule, active = well fitted cell-killing curve with a large enough effect in the repeat runs; inconclusive = weak or mixed curves; inactive = no such curve, though single readings can be large or run the other way.
# Assay: qHTS assay for identifying genotoxic compounds that show differential cytotoxicity against isogenic chicken DT40 cell lines with known DNA damage response pathways - Rad54/Ku70 mutant cell line (AID 743015); also: nearly all actives have a fitted effect of over 60% in size
# Conditions: DT40 Rad54/Ku70 mutant viability, CellTiter-Glo, 40 h; series mostly up to 66.8 µM; activity change, negative = cytotoxicity: at the top concentration
# % is scaled to controls: 0 for no effect and ±100 for the full control effect; potency is read from the fitted curve at half-maximal effect.
SMILES,Potency,"activity change, negative = cytotoxicity"
c1cc(N(CC2CO2)CC2CO2)ccc1Cc1ccc(N(CC2CO2)CC2CO2)cc1 (configuration not stated),1.93 µM (active),–
Nc1cccc2c1CN(C1CCC(=O)NC1=O)C2=O (configuration not stated),–,5.35%
Cc1ccc(Cl)c(Nc2ccccc2C(=O)O)c1Cl,–,4.74%
C=CC(=O)OCC1CC2CC1C1CCC(COC(=O)C=C)C21 (configuration not stated),19.3 µM (active),–
CCCCN1CCCC1C(=O)Nc1c(C)cc(C)cc1C (configuration not stated),29.8 µM (active),–
C=C/C(C)=C/C/C=C(\C)CCC=C(C)C,48.6 µM (active),–
C=C(C)CCCC(C)CCO (configuration not stated),54.5 µM (active),–
O=C(OC(=O)c1ccccc1)c1ccccc1,–,4.64% [at 95.1 µM]
C[C@@H](O[C@H]1OCCN(Cc2n[nH]c(=O)[nH]2)[C@H]1c1ccc(F)cc1)c1cc(C(F)(F)F)cc(C(F)(F)F)c1,23.7 µM (active),–
COC(=O)CCS,–,0.366%
CCn1cc(C(=O)O)c(=O)c2cc(F)c(N3CCNCC3)cc21,inactive,–
O=C1c2ccccc2C(=O)C1(O)O,27.4 µM (active),–
Cc1cc(C)c(N)cc1C,–,1.84%
CN1C(=O)OC(C)(C)C1=O,inactive,–
CC(=O)Nc1ccc(C)cc1C,–,16%
CCC(OCCCOC)OC(C)=O (configuration not stated),–,3.27% [at 95.1 µM]
O=C(O)CCCCCCCCCCCBr,–,9.34%
CCOC(=O)[C@H](CCc1ccccc1)N[C@@H](C)C(=O)N(CC(=O)O)C1Cc2ccccc2C1,23.7 µM (active),–
CC1(C)S[C@@H]2[C@H](NC(=O)C(c3ccccc3)S(=O)(=O)O)C(=O)N2[C@H]1C(=O)O (some centres not stated),–,7.21%
CC1(CN2CCC(n3c(=O)[nH]c4ccccc43)CC2)OCc2ccccc2-n2cccc21 (configuration not stated),21.1 µM (active),–
C(=C\c1ccccc1)/c1ccccc1,–,7.41% [at 95.1 µM]
CCC(=O)OC,–,3.29% [at 95.1 µM]
CCCCCCNC(=O)n1cc(F)c(=O)[nH]c1=O,11.9 µM (active),–
O=[N+]([O-])c1cc(C2CCCCC2)c(O)c([N+](=O)[O-])c1,19.3 µM (active),–
C[C@@H]1CC(=O)NN=C1c1ccc(NN=C(C#N)C#N)cc1,21.1 µM (active),–
Oc1c(I)cc(I)c2cccnc12,13.3 µM (active),–
CC(=O)NC1(c2cccc(F)c2)CCN(CC[C@@]2(c3ccc(Cl)c(Cl)c3)CN(c3ccccc3)C(=O)CO2)CC1,48.7 µM (active),–
